Measured values published in PubChem BioAssay AID651946 (Broad Institute, 2012).
Measured potencies and affinities stand elsewhere. Calls of active or inactive are those of the source.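 Rule for the calls: active = toxic compound whose fitted half-effect dose of signal loss is at most twice its top tested dose; inconclusive = flat fit losing 30 to 70% signal, or poor fit; inactive = the rest.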

experiment: HeLa cell viability loss – plate reader, dry powder, cytotoxicity control, dose response (AID 651946); conditions: ATP luminescence (CellTiter-Glo), 48 h; series mostly up to 26 µM; activity change, negative = cytotoxicity: at the top concentration

Row | SMILES | activity change, negative = cytotoxicity
1 | COc1ccc(CSc2nnc(-c3ccccc3)o2)cc1 | -12.5% (inactive)
2 | Clc1ccc(-c2nnc(SCc3ccccc3)o2)cc1 | 9.97% (inactive)
3 | c1ccc(CSc2nnc(-c3ccccc3)o2)cc1 | -8.64% (inactive)
